SMILES strings stand for the structures. The campaign covered roughly 48,000 compounds. About 13,000 (27%) showed an effect of 50% or more. Some of the results follow.

This assay deals with Wolbachia pipientis. The assay can be described thus: Anti-Wolbachia Cell-Based Screen. The format is functional. On the set-up: scale not given: in the data most compounds retested in dose-response had high values. The note with it: 5 µM.
Regarding `COC1CCN(C(=O)c2nn(-c3ccc(C(C)C)cc3)cc2O)CC1`, the “Percent Effect” value is recorded as 2.392%.

Regarding `COc1ncccc1NC(=O)N1CCC(C(=O)NC(C)C)CC1`, the “Percent Effect” value is reported as 0.676%.

On to `COc1cccc(CC(C)NC(=O)c2ccc(CNC(C)=O)cc2)c1` (centres undefined), for which the “Percent Effect” value came out at -2.536%.

Consider `CCc1nc(C2CCCN2Cc2nc(C3CC3)no2)no1` (centres undefined), for which the “Percent Effect” value is given as -2.971%.

Take `CCC(C(=O)N(Cc1ccccc1OC)C1CC1)n1cccn1` (centres undefined): the “Percent Effect” value is on record as -4.851%.

`COc1ncccc1NC(=O)c1[nH]nc(C(C)C)c1Br`: the “Percent Effect” value is recorded as 15.14%.

Regarding `CNC(=O)C1Cn2ccnc2C2(CCN(Cc3csc(C)n3)CC2)O1` (centres undefined), the “Percent Effect” value was found to be 2.029%.

Take `Cc1cc(C)nc(N2CCC(c3cncc(-n4ccnc4)n3)CC2)n1`: the “Percent Effect” value was determined as 132.5%.

As for `O=C1NCCN1C1CCCN(Cc2coc(-c3cccs3)n2)C1` (centres undefined), the “Percent Effect” value is 113.2%.

As for `Cc1nc2cc(C3CCCCN3C(=O)C3CC3)nn2c(O)c1C` (centres undefined), the “Percent Effect” value is listed as 136.9%.

Take `COc1ccccc1[C@@H]1CN(Cc2ccncc2)C[C@H]1C(=O)O`: the “Percent Effect” value is listed as -10.92%.

For `CN(C)C1COC2(CCN(S(=O)(=O)c3ccc(F)cc3)CC2)C1.O=C(O)C(F)(F)F` (centres undefined), the “Percent Effect” value is recorded as -7.314%.

Consider `COc1ccc(OCc2nc(C(=O)NCCN3CCOCC3)co2)cc1`, for which the “Percent Effect” value worked out at -20.12%.

As for `Cc1ccc2cccc(C(=O)NCC3CCN(C(C)C)C3)c2n1` (centres undefined), the “Percent Effect” value is recorded as -2.471%.

On to `O=C(NCC1CC1)[C@@H]1CCO[C@@H]2CCN(Cc3ccco3)C[C@H]21.O=C(O)C(F)(F)F`, for which the “Percent Effect” value worked out at -5.269%.

In the case of `CC(C)(O)CCc1cccc(C(=O)N[C@H](C(N)=O)c2ccccc2)c1`, the “Percent Effect” value is recorded as -7.223%.

Turning to `CN(c1ncc(C(N)=O)cc1Cl)C1CCC(c2ccccc2)CC1` (centres undefined), the “Percent Effect” value worked out at -13.88%.

As to `Cn1cc(C2CCCN2C(=O)CCCc2nc3ccccc3[nH]2)cn1` (centres undefined), the “Percent Effect” value was 0.1259%.

For the molecule `CN(C)c1ccc(C(=O)N2CCCC2c2ccc(Cl)cc2)cc1` (centres undefined), the “Percent Effect” value was determined as 5.929%.

Consider `CNC(=O)[C@@H]1C[C@H]2CN(Cc3ccc(C)s3)C[C@H]2N1C(C)=O.O=C(O)C(F)(F)F.O=C(O)C(F)(F)F`, for which the “Percent Effect” value is reported as 111.1%.

With `CC1c2ncc(Cn3cncn3)n2CCN1C1CCOCC1.O=C(O)C(F)(F)F` (centres undefined), the “Percent Effect” value is listed as -16.95%.

Turning to `CC(C(=O)N1CCc2ccccc2C1)N(C)Cc1cscn1` (centres undefined), the “Percent Effect” value was -9.272%.

Consider `N[C@@H](Cc1ccccc1)c1nnc(S(=O)(=O)Cc2ccccc2)o1`, for which the “Percent Effect” value is 107.1%.

`Cc1cnc(N2CCn3c(CN4CCOCC4)nnc3C2)nc1.O=C(O)C(F)(F)F`: the “Percent Effect” value is recorded as -6.202%.

Consider `CCOc1ccnc(N2CCN(CCOC)CC2)n1`, for which the “Percent Effect” value is reported as -0.8063%.

On to `Cc1cc(C(=O)NC2CCc3c(ccc(=O)n3CC(C)C)C2)no1` (centres undefined), for which the “Percent Effect” value is 105.4%.

On to `CSc1nccn1-c1cccc(C(=O)NCC(F)(F)F)c1`, for which the “Percent Effect” value was determined as 95.57%.

In the case of `CNC(=O)[C@H]1C[C@@H]2CN(C(=O)Nc3ccc(F)cc3)C[C@H]1O2`, the “Percent Effect” value is reported as -4.608%.

Regarding `CCCN(C)CC1CCN(c2ncc(Br)cn2)C1` (centres undefined), the “Percent Effect” value turned out to be -2.862%.

`Cn1cc(CNc2ccc(CCO)cc2)c(-c2ccncc2)n1`: the “Percent Effect” value came to 4.489%.

As to `CC(C)COC(C)C(=O)NCCNC(=O)C(C)C` (centres undefined), the “Percent Effect” value turned out to be 90.67%.

As to `C=C1C(C)(C)[C@H]2CC[C@]1(C(=O)N1CCC(Cn3cc(CO)nn3)CC1)C2`, the “Percent Effect” value stood at 87.91%.

With `COc1cc(CN2CCC3(CC(Nc4ccncn4)C3)C2)cc(OC)c1` (centres undefined), the “Percent Effect” value is given as 125.9%.

With `CC(C)c1cc(C(=O)N2Cc3ccccc3CC2C(=O)O)nn1C` (centres undefined), the “Percent Effect” value is given as 14.25%.

On to `CC(C)Cc1noc(CN2CCN(C(=O)c3ccco3)CC2)n1`, for which the “Percent Effect” value was -2.17%.

On to `CN(C)[C@@H]1CCN(S(C)(=O)=O)[C@H]1Cc1ccccc1`, for which the “Percent Effect” value came out at 99.96%.

For `CNC(=O)[C@H]1CC[C@@H]2[C@@H](CCN2c2ncccn2)O1`, the “Percent Effect” value is 0.107%.

In the case of `CCNc1cc2c(nn1)CCN(C(=O)c1c(C)noc1C)C2`, the “Percent Effect” value is 134.6%.

With `O=C(CC[C@@H]1CCCN2CCCC[C@H]12)NCCc1nc(O)cc(O)n1`, the “Percent Effect” value worked out at -15.21%.

Take `CC(C)C1CN(S(=O)(=O)Cc2cccc(C#N)c2)CCS1` (centres undefined): the “Percent Effect” value was -6.809%.

On to `CC(C)c1nc(CNc2ccc(CNS(C)(=O)=O)cc2)cs1`, for which the “Percent Effect” value is listed as -10.73%.

Turning to `CCOc1ccccc1C(=O)N1CC(=O)N(C2CCC2)CC(O)C1` (centres undefined), the “Percent Effect” value is on record as 90.13%.

`c1ccc(CN2CCC(NCCc3ccc4c(c3)CCO4)CC2)nc1`: the “Percent Effect” value is 2.392%.

Regarding `O=C(C1CCOCC1)N1CCC2(CC1)CC(Oc1ccccc1)CO2` (centres undefined), the “Percent Effect” value was determined as 2.022%.

For `Cc1nnc(N2C[C@@H](OCCCn3cccn3)[C@H]3OCCC[C@H]32)s1.O=C(O)C(F)(F)F.O=C(O)C(F)(F)F`, the “Percent Effect” value was 12.15%.

On to `O=c1c2ccccc2nc2n1CCC2O` (centres undefined), for which the “Percent Effect” value came out at 1.424%.

With `CC(C)c1cnc(CN2CCCC(c3ccn[nH]3)C2)o1` (centres undefined), the “Percent Effect” value is reported as -28.34%.

With `Cc1ccc(OCCN(C)S(=O)(=O)N2CCOCC2)cc1`, the “Percent Effect” value is recorded as -11.92%.

Turning to `CC(C)Oc1ccccc1NC(=O)N1CCC(n2cncn2)CC1`, the “Percent Effect” value worked out at 90.39%.

On to `COc1c(F)cc(F)cc1-c1nc2c([nH]1)CCNC2`, for which the “Percent Effect” value came to -0.5434%.

`CS(=O)(=O)c1cccc(S(=O)(=O)NC(=O)CC2CCCC2)c1`: the “Percent Effect” value amounted to -23.12%.

For `Cc1nc(-c2cnn(C)c2)sc1C(=O)NCc1cccc(CN(C)C)c1`, the “Percent Effect” value is recorded as 4.14%.

Turning to `Cc1occc1C(=O)N1C[C@H]2CCCC(OCc3cccnc3)[C@H]2C1.O=C(O)C(F)(F)F` (some centres undefined), the “Percent Effect” value is on record as -5.108%.

Regarding `CCS(=O)(=O)N1Cc2c(Cn3ccnc3)nn(C)c2C1`, the “Percent Effect” value came to -18.78%.
